Test results reported in PubChem BioAssay (NCI).
About 79,000 compounds went through this panel and 15% of them were active in at least one assay; those are over-represented in the sample as a whole. Values without a mark were called inactive. Active and inactive are the calls of the source. Rule as the data show it: active = growth inhibition above about 70%; inactive = the rest.

Tests used:
[1] = NCI Yeast Anticancer Drug Screen. Data for the rad50 strain (AID 155);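 also: 0% = growth of vehicle-only cultures of the same strain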; settings: S. cerevisiae rad50 strain growth inhibition; at 50.0 µM; hits give high values
How it was run: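 DNA repair mutant yeast, compound exposure, growth read-out; inhibition is taken relative to vehicle.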

[2] = NCI Yeast Anticancer Drug Screen. Data for the mec2-1 strain (AID 157); settings: S. cerevisiae mec2-1 strain, at 50.0 µM, hits give high values
How it was run: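 Growth inhibition is read against vehicle-treated controls after compound exposure of the mec2-1 yeast strain, which is defective in DNA damage repair or cell cycle control.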

[3] = NCI Yeast Anticancer Drug Screen. Data for the sgs1 mgt1 strain (AID 161);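 also: 0% = growth of cultures given vehicle only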; settings: S. cerevisiae sgs1 mgt1 strain, at 50.0 µM, hits give high values
How it was run: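 Yeast cells carrying a defined DNA-repair defect were exposed to test compounds. Growth inhibition was measured relative to vehicle-treated controls.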

[4] = NCI Yeast Anticancer Drug Screen. Data for the cln2 rad14 strain (AID 165);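 also: 0% = growth equal to vehicle treated cultures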; settings: S. cerevisiae cln2 rad14 strain, at 50.0 µM, hits give high values
How it was run: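 Growth inhibition, relative to vehicle-treated controls, is the read-out. The test organism is a yeast strain with defined genetic alterations, cln2 rad14.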

[5] = NCI Yeast Anticancer Drug Screen. Data for the bub3 strain (AID 167); settings: S. cerevisiae bub3 mutant strain, at 50.0 µM, hits give high values
How it was run: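 In this screen, a yeast mutant lacking normal mitotic checkpoint function is challenged with compound. Relative growth versus vehicle gives the inhibition value.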

[6] = NCI Yeast Anticancer Drug Screen. Data for the mlh1 rad18 strain (AID 175); settings: S. cerevisiae mlh1 rad18 strain growth inhibition; at 50.0 µM; hits give high values
How it was run: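 Cells of a genetically altered yeast strain, deficient in DNA damage repair, were treated with compound. Their growth was then compared with that of vehicle-treated cultures to give inhibition.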

NC(=O)CNCC1Cc2ccccc21 (configuration not stated)
growth inhibition [1]: 21.8% | growth inhibition [2]: 6.85% | growth inhibition [3]: 0.1% | growth inhibition [4]: -16.4% | growth inhibition [5]: 4.6% | growth inhibition [6]: 7.45%

CCOC(=O)C1=C(C)N(c2ccccc2)C2=C(C(=O)N(c3ccccc3)C2c2ccccc2)C1c1ccccc1 (configuration not stated)
growth inhibition [1]: 9.9% | growth inhibition [2]: -13.8% | growth inhibition [3]: 9.25% | growth inhibition [4]: 15% | growth inhibition [5]: -21.7% | growth inhibition [6]: 7.2%

CC(O)COC1CCCCC1 (configuration not stated)
growth inhibition [1]: -2.75% | growth inhibition [2]: -10.9% | growth inhibition [3]: 3.85% | growth inhibition [4]: -7.25% | growth inhibition [5]: -3.95% | growth inhibition [6]: -0.95%

CN(C)C(=O)C1CCNCC1
growth inhibition [1]: 2.5% | growth inhibition [2]: -2.1% | growth inhibition [3]: -4.15% | growth inhibition [4]: -9.5% | growth inhibition [5]: -11.3% | growth inhibition [6]: 3.45%

CNc1ccc(CC(=O)O)cc1
growth inhibition [1]: -2.75% | growth inhibition [2]: 3.85% | growth inhibition [3]: -2.45% | growth inhibition [4]: -42% | growth inhibition [5]: -2.05% | growth inhibition [6]: 1.8%

Nc1nc(Cl)cc(Oc2ccc(Cl)cc2)n1
growth inhibition [1]: 9.65% | growth inhibition [2]: -17.6% | growth inhibition [3]: 22.6% | growth inhibition [4]: 2.5% | growth inhibition [5]: 17% | growth inhibition [6]: -30.6%

C(=C/c1ccccn1)/c1ccccc1
growth inhibition [1]: 39.4% | growth inhibition [2]: 15.1% | growth inhibition [3]: 21.3% | growth inhibition [4]: 16.5% | growth inhibition [5]: 14.6% | growth inhibition [6]: 11.1%

CCC(=O)Oc1ccc([N+](=O)[O-])cc1[N+](=O)[O-]
growth inhibition [1]: 38.6% | growth inhibition [2]: 30.6% | growth inhibition [3]: 49.3% | growth inhibition [4]: 26.6% | growth inhibition [5]: -0.5% | growth inhibition [6]: 21.6%

Cc1ccc(C(CS(=O)(=O)c2ccc(C)cc2)c2ccccc2)cc1 (configuration not stated)
growth inhibition [1]: 0.5% | growth inhibition [2]: 6.15% | growth inhibition [3]: -7.8% | growth inhibition [4]: -20.1% | growth inhibition [5]: 1.7% | growth inhibition [6]: -19.9%

Cc1ccc2nc(C)ccc2c1
growth inhibition [1]: -38.2% | growth inhibition [2]: -23.2% | growth inhibition [3]: -2.7% | growth inhibition [4]: -16.1% | growth inhibition [5]: -0.2% | growth inhibition [6]: -3.4%

CCCc1cc(=O)n(CCCc2ccccc2)c(=O)n1CCCc1ccccc1
growth inhibition [1]: 10.3% | growth inhibition [2]: -8.7% | growth inhibition [3]: -8.95% | growth inhibition [4]: -36.1% | growth inhibition [5]: -3.65% | growth inhibition [6]: 16%

CCCN(CCC#N)C(=S)Nc1ccc(C)c(C)c1
growth inhibition [1]: -13.1% | growth inhibition [2]: -54.7% | growth inhibition [3]: -3.1% | growth inhibition [4]: -7.5% | growth inhibition [5]: -41.6% | growth inhibition [6]: -27.9%

CC(O)CN1CCN(CN(CC(C)O)CC(C)O)CC1 (configuration not stated)
growth inhibition [1]: 0.55% | growth inhibition [2]: 7.25% | growth inhibition [3]: 10.7% | growth inhibition [4]: -2.65% | growth inhibition [5]: 9% | growth inhibition [6]: -16.4%

Cc1ccc(C(=O)/C=C/c2ccc3c(c2)OCO3)c(C)c1
growth inhibition [1]: 39.9% | growth inhibition [2]: 21.8% | growth inhibition [3]: 52.6% | growth inhibition [4]: -6.7% | growth inhibition [5]: 47.5% | growth inhibition [6]: 33.3%

Cc1ccc2nc(C)cn2c1
growth inhibition [1]: -0.05% | growth inhibition [2]: 7.7% | growth inhibition [3]: -1.15% | growth inhibition [4]: 14.3% | growth inhibition [5]: 10.7% | growth inhibition [6]: 2.3%

CCNC(=S)NNC(=O)c1ccc(N=NN(C)C)cc1
growth inhibition [1]: -5.15% | growth inhibition [2]: 12.8% | growth inhibition [3]: 10.3% | growth inhibition [4]: -13.4% | growth inhibition [5]: 14.8% | growth inhibition [6]: 10.9%

Clc1ncnc2c1cnn2-c1ccccc1
growth inhibition [1]: -4.05% | growth inhibition [2]: -8.55% | growth inhibition [3]: 1.05% | growth inhibition [4]: -30.9% | growth inhibition [5]: -2.55% | growth inhibition [6]: -6.1%

CC1(Br)CC2=C(CC1(C)Br)C(=O)C(c1ccccc1)=C(c1ccccc1)C2=O (configuration not stated)
growth inhibition [1]: 9.25% | growth inhibition [2]: 17.1% | growth inhibition [3]: 39.2% | growth inhibition [4]: 25% | growth inhibition [5]: 12.3% | growth inhibition [6]: 23.4%

C=C(C(=O)NC1CCCCC1)c1ccccc1
growth inhibition [1]: -9.2% | growth inhibition [2]: -22.4% | growth inhibition [3]: -8.2% | growth inhibition [4]: -12.4% | growth inhibition [5]: 8.25% | growth inhibition [6]: 0%

CCN(CC)CCCNc1cccc2nc(Cl)ccc12
growth inhibition [1]: 12.1% | growth inhibition [2]: 18.6% | growth inhibition [3]: 37.2% | growth inhibition [4]: 24.5% | growth inhibition [5]: 2.65% | growth inhibition [6]: 9.25%

S=C1SC(=Nc2ccccc2)C(=Nc2ccccc2)N1c1ccccc1
growth inhibition [1]: -21.1% | growth inhibition [2]: -15.9% | growth inhibition [3]: 6.7% | growth inhibition [4]: -37.1% | growth inhibition [5]: -19.5% | growth inhibition [6]: -20.6%

CN(C1CCCCC1)S(=O)(=O)c1ccc(N)cc1
growth inhibition [1]: 7.65% | growth inhibition [2]: -3.35% | growth inhibition [3]: 12% | growth inhibition [4]: 11.4% | growth inhibition [5]: 5.25% | growth inhibition [6]: 24.5%

CCOC(=O)CCCCCCCCCCCCC1C=CCC1 (configuration not stated)
growth inhibition [1]: -19.1% | growth inhibition [2]: -41.4% | growth inhibition [3]: -3.45% | growth inhibition [4]: -28.6% | growth inhibition [5]: -49.1% | growth inhibition [6]: -21.3%

O=C1NC(=O)C2(CCCC2=Nc2ccc(Br)cc2)C2C=CN(Cc3ccccc3)C=C12 (configuration not stated)
growth inhibition [1]: 0.25% | growth inhibition [2]: -4.25% | growth inhibition [3]: 6.3% | growth inhibition [4]: 2.4% | growth inhibition [5]: 3.65% | growth inhibition [6]: 35.2%

O=[N+]([O-])c1ccc(N=Nc2c(S(=O)(=O)O)cc3cc(S(=O)(=O)O)ccc3c2O)c([N+](=O)[O-])c1
growth inhibition [1]: 24.3% | growth inhibition [2]: 0.9% | growth inhibition [3]: 30.9% | growth inhibition [4]: 31.3% | growth inhibition [5]: 32.1% | growth inhibition [6]: 20.2%

CC1(c2ccccc2)OC1(C)c1ccccc1 (configuration not stated)
growth inhibition [1]: 5.7% | growth inhibition [2]: -5.6% | growth inhibition [3]: -7.65% | growth inhibition [4]: -17.1% | growth inhibition [5]: 21.1% | growth inhibition [6]: 28.8%

Cc1nc2ccccc2c(=O)n1NC(=S)Nc1ccccc1
growth inhibition [1]: -40.9% | growth inhibition [2]: -57.1% | growth inhibition [3]: -41.5% | growth inhibition [4]: 7.85% | growth inhibition [5]: -32.4% | growth inhibition [6]: -59.5%

Cc1c(C(=O)CC(=O)C(=O)Nc2cc(Cl)ccc2Cl)[n+](=O)c2ccccc2n1[O-]
growth inhibition [1]: -7.35% | growth inhibition [2]: 1.9% | growth inhibition [3]: -40.2% | growth inhibition [4]: 16.2% | growth inhibition [5]: 1.1% | growth inhibition [6]: 1.65%

Cc1ccc(S(=O)(=O)NC(=O)C2(Br)S(=O)(=O)OCCOS2(=O)=O)cc1
growth inhibition [1]: 1.25% | growth inhibition [2]: -28.4% | growth inhibition [3]: 6.1% | growth inhibition [4]: -54.9% | growth inhibition [5]: 24.6% | growth inhibition [6]: 12%

CCN1C(=O)c2cc(=O)[nH]c(O)c2C1C (configuration not stated)
growth inhibition [1]: 7.8% | growth inhibition [2]: -2.7% | growth inhibition [3]: -1.7% | growth inhibition [4]: -20.4% | growth inhibition [5]: -2.65% | growth inhibition [6]: 10.9%

CCc1cc2ccccc2oc1=O
growth inhibition [1]: -1.1% | growth inhibition [2]: 3.65% | growth inhibition [3]: 0.1% | growth inhibition [4]: -18.1% | growth inhibition [5]: 1.55% | growth inhibition [6]: -5.85%

CC(C(O)c1ccc(Cl)cc1)C(O)(C(F)(F)F)C(F)(F)F (configuration not stated)
growth inhibition [1]: 99.2% (active) | growth inhibition [2]: 99.3% (active) | growth inhibition [3]: 99.2% (active) | growth inhibition [4]: 99% (active) | growth inhibition [5]: 99% (active) | growth inhibition [6]: 99.4% (active)

Nc1nc(-c2cc(C(c3ccccc3)c3ccccc3)nc(N)n2)cc(C(c2ccccc2)c2ccccc2)n1
growth inhibition [1]: -6.45% | growth inhibition [2]: 13.8% | growth inhibition [3]: -24.6% | growth inhibition [4]: 3.45% | growth inhibition [5]: -2.3% | growth inhibition [6]: 9.95%

COCc1cc(=O)c(OC)cn1CCO
growth inhibition [1]: -40.5% | growth inhibition [2]: -17.9% | growth inhibition [3]: -25.9% | growth inhibition [4]: -63.1% | growth inhibition [5]: 0% | growth inhibition [6]: -5.2%

COc1c(O)c(O)c2c(c1O)C(=O)c1cc(C)cc(O)c1C2=O
growth inhibition [1]: -16.3% | growth inhibition [2]: -27% | growth inhibition [3]: -22.7% | growth inhibition [4]: -8.45% | growth inhibition [5]: -30% | growth inhibition [6]: -19.4%

OCC1CC=CCC1 (configuration not stated)
growth inhibition [1]: 2.35% | growth inhibition [2]: -22.1% | growth inhibition [3]: -4.35% | growth inhibition [4]: 16% | growth inhibition [5]: -27.1% | growth inhibition [6]: 11.6%

Nc1ccc(N(S(=O)(=O)c2ccccc2)S(=O)(=O)c2ccccc2)nc1
growth inhibition [1]: 27.4% | growth inhibition [2]: 6.3% | growth inhibition [3]: 11.1% | growth inhibition [4]: -4.45% | growth inhibition [5]: 2.25% | growth inhibition [6]: 17.7%
